# Results: PMC7862700, “An all-to-all approach to the identification of sequence-specific readers for epigenetic DNA modifications on cytosine”
# Biological target: T1, ERF (Homo sapiens, UniProt P50548 1-548)
# T1 sequence: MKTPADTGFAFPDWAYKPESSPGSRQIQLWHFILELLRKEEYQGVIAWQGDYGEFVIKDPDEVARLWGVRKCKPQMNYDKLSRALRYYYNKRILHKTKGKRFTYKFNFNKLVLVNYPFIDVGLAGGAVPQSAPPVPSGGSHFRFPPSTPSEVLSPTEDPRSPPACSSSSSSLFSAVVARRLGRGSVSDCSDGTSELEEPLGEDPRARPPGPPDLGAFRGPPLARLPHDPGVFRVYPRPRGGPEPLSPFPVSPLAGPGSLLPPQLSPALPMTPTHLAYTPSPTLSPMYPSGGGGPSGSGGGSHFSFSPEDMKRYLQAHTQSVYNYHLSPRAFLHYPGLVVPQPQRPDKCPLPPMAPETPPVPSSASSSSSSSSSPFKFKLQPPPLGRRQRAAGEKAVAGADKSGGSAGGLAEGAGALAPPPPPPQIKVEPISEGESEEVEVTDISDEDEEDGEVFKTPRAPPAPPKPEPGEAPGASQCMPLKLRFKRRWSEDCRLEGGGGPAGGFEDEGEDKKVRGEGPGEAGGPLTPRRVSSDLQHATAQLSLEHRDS
# Assay: DAPPL (digital affinity profiling via proximity ligation, sequencing); 10 mM Tris-HCl pH 7.5, 50 mM NaCl, 1 mM DTT, 4% glycerol, room temperature, 30 min; GST-TFs on glutathione beads, 16-mer random dsDNA library, 0.1% formaldehyde crosslink after washing; high values mean tight binding
# Details: protein: recombinant; tags: N-terminal GST; dsDNA, one strand shown
# Method in brief: (§1)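 GST fusions of human transcription factors were expressed in yeast and captured with glutathione beads. Once given DNA barcodes and pooled alongside a tag-only sample, they were incubated for 30 min at room temperature with 200 nmole of a random double-stranded 16-mer DNA library in Tris/NaCl/DTT/glycerol buffer, then washed, crosslinked (0.1% formaldehyde), proximity-ligated, PCR-amplified and sequenced on an Illumina NextSeq500. The binding signal of each hexamer is its read frequency for a factor divided by its frequency for the tag-only sample.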
row,Sequence,binding signal
1,TTTCAA,"1.22 fold enrichment (6-mer frequency, TF over GST control)"
2,AATCAG,"1.05 fold enrichment (6-mer frequency, TF over GST control)"
3,TAAAGA,"1.23 fold enrichment (6-mer frequency, TF over GST control)"
4,ACATAC,"1.23 fold enrichment (6-mer frequency, TF over GST control)"
5,GCCTTT,"1.29 fold enrichment (6-mer frequency, TF over GST control)"
6,TTTGTC,"1.23 fold enrichment (6-mer frequency, TF over GST control)"
7,CCCACG,"1.13 fold enrichment (6-mer frequency, TF over GST control)"
8,CTGACA,"1.21 fold enrichment (6-mer frequency, TF over GST control)"
9,ACTGGC,"1.18 fold enrichment (6-mer frequency, TF over GST control)"
10,CTCCAT,"1.37 fold enrichment (6-mer frequency, TF over GST control)"
11,GCTCTT,"1.5 fold enrichment (6-mer frequency, TF over GST control)"
12,CCTCGC,"1.31 fold enrichment (6-mer frequency, TF over GST control)"
13,ATGTGT,"1.15 fold enrichment (6-mer frequency, TF over GST control)"
14,ACTCAT,"1.39 fold enrichment (6-mer frequency, TF over GST control)"
15,TAAACA,"1.31 fold enrichment (6-mer frequency, TF over GST control)"
16,GTAATC,"1.08 fold enrichment (6-mer frequency, TF over GST control)"
17,CCGATC,"1.17 fold enrichment (6-mer frequency, TF over GST control)"
18,TTTGGG,"1.39 fold enrichment (6-mer frequency, TF over GST control)"
19,CCGGAA,"4.48 fold enrichment (6-mer frequency, TF over GST control)"
20,ACGACA,"1.11 fold enrichment (6-mer frequency, TF over GST control)"

row,Sequence,binding signal
1,TAACCA,"1.1 fold enrichment (6-mer frequency, TF over GST control)"
2,ACTGCA,"1.13 fold enrichment (6-mer frequency, TF over GST control)"
3,ATTGTC,"1.23 fold enrichment (6-mer frequency, TF over GST control)"
4,AGGAAA,"1.34 fold enrichment (6-mer frequency, TF over GST control)"
5,AGATGC,"1.23 fold enrichment (6-mer frequency, TF over GST control)"
6,ATTCAG,"1.15 fold enrichment (6-mer frequency, TF over GST control)"
7,TTGCAC,"1.3 fold enrichment (6-mer frequency, TF over GST control)"
8,CGGTCT,"1.21 fold enrichment (6-mer frequency, TF over GST control)"
9,TCCTTA,"1.43 fold enrichment (6-mer frequency, TF over GST control)"
10,CCGCTA,"1.38 fold enrichment (6-mer frequency, TF over GST control)"
11,TGCGAC,"1.22 fold enrichment (6-mer frequency, TF over GST control)"
12,CCCCGG,"1.34 fold enrichment (6-mer frequency, TF over GST control)"
13,CACCCG,"1.25 fold enrichment (6-mer frequency, TF over GST control)"
14,TGCACC,"1.21 fold enrichment (6-mer frequency, TF over GST control)"
15,TGGGCT,"1.27 fold enrichment (6-mer frequency, TF over GST control)"
16,CCAAAT,"1.11 fold enrichment (6-mer frequency, TF over GST control)"
17,ATGTCC,"1.36 fold enrichment (6-mer frequency, TF over GST control)"
18,TGATCC,"1.23 fold enrichment (6-mer frequency, TF over GST control)"
19,TACAAG,"1.1 fold enrichment (6-mer frequency, TF over GST control)"
20,TTCACA,"1.26 fold enrichment (6-mer frequency, TF over GST control)"

# Biological target: T2, ETV3L (Homo sapiens, UniProt Q6ZN32 1-361)
# T2 sequence: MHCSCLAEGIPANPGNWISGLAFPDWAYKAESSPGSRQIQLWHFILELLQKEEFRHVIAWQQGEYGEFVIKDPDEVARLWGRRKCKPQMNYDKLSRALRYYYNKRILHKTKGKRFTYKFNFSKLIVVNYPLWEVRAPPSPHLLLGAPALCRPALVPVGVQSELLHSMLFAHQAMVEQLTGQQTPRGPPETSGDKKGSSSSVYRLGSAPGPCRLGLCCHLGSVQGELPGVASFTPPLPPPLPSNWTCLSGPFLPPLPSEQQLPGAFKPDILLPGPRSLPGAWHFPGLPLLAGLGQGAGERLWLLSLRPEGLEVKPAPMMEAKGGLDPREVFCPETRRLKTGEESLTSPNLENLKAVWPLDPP
# Assay: as above
# Details: protein: recombinant; tags: N-terminal GST; dsDNA, one strand shown
# Method in brief: as §1
row,Sequence,binding signal
1,TTTCAA,"1.28 fold enrichment (6-mer frequency, TF over GST control)"
2,AATCAG,"1.15 fold enrichment (6-mer frequency, TF over GST control)"
3,TAAAGA,"1.12 fold enrichment (6-mer frequency, TF over GST control)"
4,ACATAC,"1.15 fold enrichment (6-mer frequency, TF over GST control)"
5,GCCTTT,"1.27 fold enrichment (6-mer frequency, TF over GST control)"
6,TTTGTC,"1.32 fold enrichment (6-mer frequency, TF over GST control)"
7,CCCACG,"1.05 fold enrichment (6-mer frequency, TF over GST control)"
8,CTGACA,"1.34 fold enrichment (6-mer frequency, TF over GST control)"
9,ACTGGC,"1.18 fold enrichment (6-mer frequency, TF over GST control)"
10,CTCCAT,"1.21 fold enrichment (6-mer frequency, TF over GST control)"
